From PubChem BioAssay
In the library only some 3.3% were active in any assay of this set; here they are far more common.
Tb PYK inh – T. brucei pyruvate kinase inhibition; Q57TT1; TbPYK enzyme, Kinase-Glo Plus ATP luminescence, 45 min; Potency, µM (highest dose often 76.8 µM), inactives show at the highest dose activity, negative = inhibition, usual class: inhibitors; 0.12% of 410,000 active; also: % is scaled to controls: 0 for no effect and ±100 for the full control effect; nearly all actives have a fitted effect of over 50% in size
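Activity of T. brucei pyruvate kinase was followed by Kinase-Glo Plus luminescence after the enzyme reacted 45 min at room temperature with 130 uM ADP (final) and substrate. Test compounds were added before ADP at multiple concentrations.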
Sm TGR inh – S. mansoni TGR enzyme inhibition; 3% of 360,000 active; purified TGR, DTNB reduction, TNB absorbance 405 nm; Potency, µM (highest dose often 114 µM), without a hit: top-dose activity change, negative = inhibition, hits mostly inhibitors; Q962Y6; also: % is scaled to controls: 0 for no effect and ±100 for the full control effect; nearly all actives have a fitted effect of over 60% in size
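TGR 20 nM + NADPH 100 uM (dispensed conc.), cpd preinc 15 min RT; start with NADPH (500 uM addition) then DTNB (15 mM addition). Kinetic TNB absorbance, 405 nm filter. Four-parameter Hill fit across titration.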
AmpC inh detg – blocks E. coli AmpC beta-lactamase in detergent assay. AmpC hydrolysis of nitrocefin, absorbance 480 nm, 0.01% Triton. Potency, µM (titrated, usually from 114 µM), without a hit: at the top dose activity change, negative = inhibition, usual class: inhibitors. 0.041% of 370,000 active;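 also: 0% = no-compound wells and -100% = no-enzyme wells; nearly all actives have a fitted effect of over 25% in size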
Target sequence (P00811 whole entry, looked up): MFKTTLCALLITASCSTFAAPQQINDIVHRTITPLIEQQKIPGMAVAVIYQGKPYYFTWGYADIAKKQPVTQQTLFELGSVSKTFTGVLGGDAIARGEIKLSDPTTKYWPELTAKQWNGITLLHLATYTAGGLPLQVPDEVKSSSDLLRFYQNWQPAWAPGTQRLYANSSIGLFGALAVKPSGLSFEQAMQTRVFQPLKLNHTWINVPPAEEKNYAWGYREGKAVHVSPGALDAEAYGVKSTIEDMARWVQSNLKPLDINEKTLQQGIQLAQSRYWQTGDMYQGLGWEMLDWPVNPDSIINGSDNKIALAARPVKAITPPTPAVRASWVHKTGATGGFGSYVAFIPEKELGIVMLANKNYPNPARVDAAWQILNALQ
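AmpC (5.3 nM in the dispensed reagent) in 20 mM phosphate pH 7.0 with 0.01% (detergent screen) or 0.0001% Triton X-100 was preincubated with compounds for 15 min at room temperature. Nitrocefin was then added from an 800 uM solution, and hydrolysis was followed at 480 nm.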
RE007 growth inh – less growth of the S. pombe RE007 Vpr strain | S. pombe RE007 Vpr strain, BacTiter-Glo ATP luminescence, 24 h | Potency, µM (series often up to 92.2 µM), for the others: at the top dose activity change, negative = less growth, most hits filed as inhibitors | 0.21% of 360,000 active | AID 651644; active = well fitted falling curve with a large enough effect; inconclusive = small, poorly fitted or top-dose-only effect; inactive = no such curve, though single readings can be large or run the other way; also: % is scaled to controls: 0 for no effect and ±100 for the full control effect; nearly all actives have a fitted effect of over 50% in size
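Fission yeast RE007 carrying one integrated HIV-1 vpr copy, seeded at OD 0.01 in PMG+AL medium with 23 nL pinned compound. Grown 24 h at 30 degrees; viability read by BacTiter-Glo luminescence after 5 min.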
SARS PLP yeast – SARS-CoV PLP inhibition in yeast; Potency, µM (series often up to 32.9 µM), for the others: at the highest dose activity, positive = growth rescue, hits mostly activators; S. cerevisiae expressing SARS-CoV PLpro, growth rescue; 0.19% of 330,000 active; AID 485353; calls by dose curve; also: 0% is about no effect; nearly all actives have a fitted effect of over 55% in size
AmpC inh no detg – inhibitors of E. coli AmpC beta-lactamase without detergent | P00811 | AmpC nitrocefin hydrolysis, absorbance 480 nm, 0.0001% Triton | Potency, µM (doses to about 57.1 µM), for inactives: at the top dose activity change, negative = inhibition, most hits filed as inhibitors | 0.52% of 330,000 active | AID 485341;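 also: plate controls were no compound for no effect and no enzyme for full effect; nearly all actives have a fitted effect of over 20% in size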
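AmpC (5.3 nM in the dispensed reagent) in 20 mM phosphate pH 7.0 with 0.01% (detergent screen) or 0.0001% Triton X-100 was preincubated with compounds for 15 min at room temperature. Nitrocefin was then added from an 800 uM solution, and hydrolysis was followed at 480 nm.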
Numbers without * were called inactive; [ ] = dose if it differs, or a comment. Unless noted, calls follow the shape of the dose curve; as a rule, active = well fitted curve in the direction sought with a large enough effect; inconclusive = small, poorly fitted or top-dose-only effect, or another doubt; inactive = no such curve, though single readings can be large; an effect the other way counts as inactive or inconclusive. Potency is read from the fitted curve at half-maximal effect.

Results for CCOC(=O)c1ccc(-n2c(CN(CC)CC)nc3ccc([N+](=O)[O-])cc3c2=O)cc1 ?
Tb PYK inh: -5%; Sm TGR inh: 11µM*; AmpC inh detg: -1%; RE007 growth inh: 1%; SARS PLP yeast: -2%; AmpC inh no detg: -50%

How did O=S(=O)(c1ccccc1)c1nc(-c2ccco2)oc1NCCCN1CCOCC1 do in these assays?
Tb PYK inh: -5%; Sm TGR inh: 28µM*; AmpC inh detg: 5%; RE007 growth inh: 13%; SARS PLP yeast: 17%; AmpC inh no detg: 38%

How did CSc1ccc(C2C(C#N)=C(N)Oc3c2ccc(=O)c2c(C)oc(C)c32)cc1 (stereo not given) do in these assays?
Tb PYK inh: -14%; Sm TGR inh: 28µM*; AmpC inh detg: 2%; RE007 growth inh: -20%; SARS PLP yeast: 2%; AmpC inh no detg: -29%

Results for N#CC(C#N)=Cc1ccc(NC(=O)c2ccc(Br)cc2)cc1 ?
Tb PYK inh: 3%; Sm TGR inh: 2.5µM*; AmpC inh detg: -9%; RE007 growth inh: -21%; SARS PLP yeast: -3%; AmpC inh no detg: -44%

How did CN(C)C1=NC(=O)/C(=C/c2ccc(-c3ccc(S(N)(=O)=O)cc3)o2)S1 do in these assays?
Sm TGR inh: 32µM*; AmpC inh detg: -10%; SARS PLP yeast: -12%; AmpC inh no detg: -13%

What do the screens show for `CC(=O)N1CCC(=NNc2ccc(S(=O)(=O)N3CCOCC3)cc2[N+](=O)[O-])CC1`?
Tb PYK inh: 3%; Sm TGR inh: inconclusive; AmpC inh detg: -14%; RE007 growth inh: -6%; SARS PLP yeast: 4%; AmpC inh no detg: -19%

What do the screens show for `COc1ccc(-c2nn(-c3ccccc3)cc2/C=N/O)cc1OC`?
Tb PYK inh: 12%; Sm TGR inh: 2%; AmpC inh detg: 4%; RE007 growth inh: -1%; SARS PLP yeast: -2%; AmpC inh no detg: -15%

How did Cc1ccccc1NC(=O)c1onc2c1CCCC2 do in these assays?
Tb PYK inh: -17%; Sm TGR inh: 0%; AmpC inh detg: -8%; RE007 growth inh: 5µM*; SARS PLP yeast: -14%; AmpC inh no detg: -8%

What do the screens show for `COc1ccccc1CNC(=O)COC(=O)c1cc(C)nc2ccccc12`?
Tb PYK inh: -5%; RE007 growth inh: 8%; SARS PLP yeast: -5%; AmpC inh no detg: 6%

Results for CN(Cc1ccccc1)C(=O)CSc1nc(-c2ccc(F)cc2)cc(C(F)(F)F)n1 ?
Tb PYK inh: -2%; Sm TGR inh: 1%; AmpC inh detg: 21%

Results for O=C(CNC(=S)NC(=O)c1ccccc1Br)c1ccccc1 ?
Tb PYK inh: -5%; Sm TGR inh: 7%; AmpC inh detg: 5%; RE007 growth inh: -5%; SARS PLP yeast: 2%; AmpC inh no detg: 6%

What do the screens show for `COc1ccc(-c2ccc(C#N)c(SCC(=O)NCc3ccco3)n2)cc1OC`?
Tb PYK inh: -3%; Sm TGR inh: 32µM*; AmpC inh detg: 4%; RE007 growth inh: -21%; SARS PLP yeast: -1%; AmpC inh no detg: -1%

What do the screens show for `COCc1nnc(SCC(=O)NC(C)c2ccccc2)n1-c1ccccc1` (stereo not given)?
Tb PYK inh: 3%; Sm TGR inh: -16%; AmpC inh detg: -2%; RE007 growth inh: -3%; SARS PLP yeast: -2%; AmpC inh no detg: 0.4µM*

Results for O=C(CCCN1C(=O)c2ccccc2C1=O)Nc1sc2c(c1C(=O)NCc1ccco1)CCC2 ?
Tb PYK inh: -3%; Sm TGR inh: 40µM*; AmpC inh detg: -4%; RE007 growth inh: 6%; SARS PLP yeast: -1%; AmpC inh no detg: -23%

What do the screens show for `Nc1c(C(=O)N/N=C/c2cccnc2)oc2nc(-c3ccccc3)cc(-c3ccco3)c12`?
Tb PYK inh: -9%; Sm TGR inh: inconclusive; AmpC inh detg: -1%; RE007 growth inh: 1%; SARS PLP yeast: 2%; AmpC inh no detg: -8%

What do the screens show for `CCSc1sccc1C1C(C#N)=C(N)N(c2cccnc2)C2=C1C(=O)CC(C)(C)C2` (stereo not given)?
Tb PYK inh: -4%; Sm TGR inh: -20%; AmpC inh detg: -8%; RE007 growth inh: -5%; SARS PLP yeast: 4%; AmpC inh no detg: 34%

How did Fc1ccc(C2=CC(c3ccc(Br)o3)n3ncnc3N2)cc1 (stereo not given) do in these assays?
Tb PYK inh: -16%; Sm TGR inh: 20µM*; AmpC inh detg: -8%; RE007 growth inh: inconclusive; SARS PLP yeast: 18%; AmpC inh no detg: -49%

Results for CCN1CCN(c2ncc3c(n2)CCN(CC(C)C)C3)CC1 ?
Tb PYK inh: 3%; Sm TGR inh: -10%; AmpC inh detg: 2%

How did O=C(CSc1nn(-c2ccccc2)c(=S)s1)Nn1cnnc1 do in these assays?
Tb PYK inh: 1%; Sm TGR inh: 0%; AmpC inh detg: -7%; RE007 growth inh: 6%; SARS PLP yeast: 22%; AmpC inh no detg: -6%

Results for S=C(Nc1ccc(CN2CCCCC2)cc1)Nc1cccc(Cl)c1Cl ?
Tb PYK inh: -23%; Sm TGR inh: 25µM*; AmpC inh detg: inconclusive; RE007 growth inh: -17%; SARS PLP yeast: 5%; AmpC inh no detg: -10%

How did O=C(Cn1cnc2sc(-c3ccccc3)cc2c1=O)NCc1ccco1 do in these assays?
Tb PYK inh: inconclusive; Sm TGR inh: 13µM*; AmpC inh detg: -6%; RE007 growth inh: -8%; SARS PLP yeast: 0%; AmpC inh no detg: -30%

How did Cc1ccc(NC(=O)N2CC3CCCN3c3ccccc32)cc1C (stereo not given) do in these assays?
Tb PYK inh: -13%; Sm TGR inh: -12%; AmpC inh detg: -5%

How did Cc1ccc(S(=O)(=O)CCC(=O)c2ccc(F)cc2)cc1 do in these assays?
Tb PYK inh: -2%; Sm TGR inh: -17%; AmpC inh detg: 7%; RE007 growth inh: -26%; SARS PLP yeast: -2%; AmpC inh no detg: -10%

Results for CCN(CC)[C@@H](C)CN1c2ccccc2Sc2ccccc21 ?
Tb PYK inh: 2%[33.2 µM]

What do the screens show for `CCOC(=O)CSc1ccc2nnc(-c3ccncc3)n2n1`?
Tb PYK inh: -1%; Sm TGR inh: -2%; AmpC inh detg: -11%; RE007 growth inh: 0%; SARS PLP yeast: -8%; AmpC inh no detg: -7%
